{
  "source": "PubChem BioAssay (NCI)",
  "note": "“And” between values parts separate entries of the source, which are not always exact repeats. Equal values may be shown once. Compounds without any hit were thinned out: in the full panel of roughly 83,000, 20% have a hit.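 Compound tested at a single concentration for 48 hours in 96-well plates; a percent growth value below 10 was scored as active.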 The source made the active and inactive calls.",
  "data": [
    {"test_system": "MDA-MB-468 breast", "experiment": "NCI-60 one-dose screen, 48 h (100 = growth as untreated, 0 = no growth, -100 = all killed)", "details": "10 µM unless noted", "values": [
      {"molecule": "O=C1c2c(c3c4cccnc4[nH]c3c3ccc4ccccc4c23)C(=O)N1O", "growth": "45.5% (inactive)"},
      {"molecule": "NC(N)=Nc1ccc(Oc2cccc(NC(N)=Nc3ccc(I)cc3F)c2)cn1", "growth": "-8.03% (active)"},
      {"molecule": "COc1ccc(-c2cc(-c3cccnc3)nc3sc4c(Cl)nnnc4c23)cc1OC", "growth": "80.1% (inactive)"},
      {"molecule": "CN(C)c1ccc(-c2c(C#N)c(N)n3nc(N)c(C#N)c3c2C#N)cc1", "growth": "81.3% (inactive)"},
      {"molecule": "CN(C)CC(C)(C)C(=O)/C=C/c1ccccc1", "growth": "-49% [25 µM] (active)"},
      {"molecule": "CCCC/C=N/NC(=S)NCc1ccccc1", "growth": "93% (inactive)"},
      {"molecule": "NC(N)=Nc1ccc(Oc2cccc(Oc3ccc(Cl)c(C(F)(F)F)c3)c2)cn1", "growth": "-79.3% (active)"},
      {"molecule": "NC(=O)c1cc(Br)ccc1NC(=O)/C=C/c1ccccc1", "growth": "27.8% (inactive)"},
      {"molecule": "O=c1[nH]c(Cl)nc2c1cnn2-c1ccccc1", "growth": "101% (inactive)"},
      {"molecule": "OCCNCCNC(Cc1ccc(Cl)cc1)c1ccccc1", "note": "(stereo not given)", "growth": "86.4% (inactive)"},
      {"molecule": "COc1ccc(-c2nsc3c2NC(=O)CC3c2ccc3c(c2)OCO3)cc1", "note": "(stereo not given)", "growth": "10.3% (inactive)"},
      {"molecule": "COc1ccc(/C=C/C(=O)c2cc3c(N)c(C(=O)Nc4cccc(Cl)c4C)sc3nc2C)cc1", "growth": "17.1% (inactive)"},
      {"molecule": "COc1ccc(CC2c3cc(OC)c(OC)cc3CC[N+]2(C)CCC(=O)OCCCCCOC(=O)CC[N+]2(C)CCc3cc(OC)c(OC)cc3C2Cc2ccc(OC)c(OC)c2)cc1OC", "note": "(stereo not given)", "growth": "88.3% (inactive)"},
      {"molecule": "C=CCN1C=CC(=O)[C@H](O[Si](C)(C)C(C)(C)C)[C@@H]1/C=C/c1ccccc1", "growth": "-72.9% [100 µM] (active)"},
      {"molecule": "C=CCn1c(C)nc2cc(Nc3nc(Nc4ccc5nc(C)n(CC=C)c5c4)c4ccccc4n3)ccc21", "growth": "-85% (active)"},
      {"molecule": "C[C@]12CCc3c(ccc4cc(O)ccc34)[C@@H]1C[C@H](O)[C@@H]2O", "growth": "100% (inactive)"},
      {"molecule": "O=C1C[C@H](N2C(=O)c3ccccc3S2(=O)=O)C2CO[C@@H]1O2", "growth": "80.3% (inactive)"},
      {"molecule": "O=C(NCCN1CCOCC1)c1cncnc1Nc1ccc2c(ccn2Cc2ccccn2)c1", "growth": "98% (inactive)"},
      {"molecule": "CC1CC(O)CC(C)(C)C1", "note": "(stereo not given)", "growth": "108% (inactive)"},
      {"molecule": "Cc1c(C(=O)CCl)c(=O)n(-c2ccccc2)n1C", "growth": "-19.1% (active)"},
      {"molecule": "N#Cc1ccc(NC(=O)Nc2cccc(C#N)c2)cc1", "growth": "46.5% (inactive)"},
      {"molecule": "Cn1cnc([N+](=O)[O-])c1Sc1ncnc2nc[nH]c12", "growth": "-4.47% (active) and 77.7% (inactive)"},
      {"molecule": "NS(=O)(=O)c1ccc(C2C3=C(CCCC3=O)OC3=C2C(=O)c2ccccc2C3=O)cc1", "note": "(stereo not given)", "growth": "-47.4% (active)"},
      {"molecule": "CN1CCN(Cc2ccc(NC(=O)c3cncc(C#Cc4cnc(N)c5cnccc45)c3)cc2C(F)(F)F)CC1", "growth": "6.98% (active)"},
      {"molecule": "CC[C@H]1OC(=O)[C@H](C)[C@@H](O[C@H]2C[C@@](C)(OC)[C@@H](O)[C@H](C)O2)[C@H](C)[C@@H](O[C@@H]2O[C@H](C)C[C@H](N(C)C)[C@H]2O)[C@](C)(O)C[C@H](C)CN(C)[C@H](C)[C@@H](O)[C@]1(C)O", "growth": "86.7% (inactive)"},
      {"molecule": "O=C(Nc1ccc(F)cc1F)c1cc(Cl)ccc1O", "growth": "-4.07% (active)"},
      {"molecule": "Oc1ccc2c(c1)CCc1ccccc1-2", "growth": "105% (inactive)"},
      {"molecule": "CCOC(=O)[C@@H]1CSC(CC)=C(C(=O)O)N1", "growth": "113% (inactive)"},
      {"molecule": "C/C(=C\\c1cc(Cl)ccc1OCC(=O)O)[N+](=O)[O-]", "growth": "112% (inactive)"},
      {"molecule": "COC(=O)C1Cc2ccccc2CN1C(=O)c1ccc2c(c1)Cc1ccccc1-2", "note": "(stereo not given)", "growth": "14.5% [50 µM] (inactive)"},
      {"molecule": "Cc1ccc(Nc2nc(N)nc(Nc3ccc4ccccc4c3)n2)cc1", "growth": "20.2% (inactive)"},
      {"molecule": "CC(=O)Cc1nsc(NC(=O)c2cc(-c3cc(Cl)ccc3Cl)oc2C)n1", "growth": "100% (inactive)"},
      {"molecule": "CC1=C(/C=C/C(C)=C/C=C/C(C)=C/C(=O)O)C(C)(C)CCC1", "growth": "99.9% (inactive) and 110% (inactive)"},
      {"molecule": "Cc1[nH]c(=O)[nH]c(=O)c1Br", "growth": "107% (inactive)"},
      {"molecule": "Cc1cccnc1NC(=S)Nc1ncccc1C", "growth": "71.9% (inactive)"},
      {"molecule": "Cc1cc(C)n(C(=O)CSc2nc3sc4c(c3c(=O)n2-c2ccccc2)CCCCC4)n1", "growth": "111% (inactive)"},
      {"molecule": "CC1=CC(C)=Nc2ccc(Cl)cc2N1", "growth": "109% (inactive)"},
      {"molecule": "Cc1cc2ncc(-c3cc4ccccc4c(N4CCN(C)CC4)n3)nc2cc1C", "growth": "-76.6% (active)"},
      {"molecule": "C=C1CCC2C(C)(COC(=O)CC)C(OC(=O)CC)CCC2(C)C1C/C=C1/C(=O)OCC1OC(=O)CC", "note": "(stereo not given)", "growth": "-48.5% (active)"},
      {"molecule": "CCNCc1ccncc1", "growth": "96.9% (inactive)"}
    ]}
  ]
}
